Calls of active or inactive are those of the source.
Tests used:
[1] = test system: PRMT1 (protein arginine N-methyltransferase 1); assay: small molecules binding arginine methyltransferase PRMT1 – biochemical, small-molecule microarray, 635 nm fluorescence, primary screen (AID 1088); details: higher = more signal;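 further: binding of Prmt1 protein to compounds spotted on small-molecule microarray slides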
[2] = growth effects on S. cerevisiae YJM789 – YJM789 clinical isolate, OD600, 24 h, basal, primary screen (AID 1089); details: higher = more signal, called active from +8 up or from −8 down;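 further: growth of clinical yeast isolate S. cerevisiae YJM 789 seeded 1000 cells per well; test concentration not given here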
[3] = S. pombe growth modifiers, basal conditions – strain 972, OD600, 24 h, no modulator, primary screen (AID 1090);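 further: basal condition with compound alone and no growth modifier present; test concentration not given here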; details: S. pombe 972 growth, higher = more signal, called active from +8 up or from −8 down
[4] = budding yeast growth modifiers under rapamycin – strain BY4716, OD600, 96 h, primary screen (AID 1091); further: test concentration not given here; details: S. cerevisiae BY4716 + rapamycin, higher = more signal, called active from +8 up or from −8 down
[5] = target: Torsin-1A-interacting protein 2 (Homo sapiens) (UniProt Q8NFQ8); assay: small molecules binding lysate-expressed LULL1 – cell lysate, human LULL1 lysate, 635/667 nm fluorescence, primary screen (AID 1092); details: small-molecule microarray, hLULL1 lysate binding, 635 nm fluorescence; higher = more signal;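 further: probe is lysate of COS7 cells overexpressing human LULL1; score merges per-feature 667 nm fluorescence with signal-to-noise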
[6] = optical density change of DRC41 E. coli – strain DRC41, OD650, 24 h, E. coli filamentation project, primary screen (AID 1093);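 further: MC1000 strain lacking acrAB efflux and sulA so SOS filamentation is blocked; test concentration not given here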; details: E. coli DRC41 growth, higher = more signal, called active from +8 up or from −8 down
[7] = probe aLefty2 binding to arrayed compounds – biochemical, biotinylated probe, 635/667 nm fluorescence, primary screen (AID 1094); details: small-molecule microarray, higher = more signal;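 further: score merges spot fluorescence near 667 nm with spot signal-to-noise ratio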
[8] = test system: Noggin (protein binding on small-molecule microarray); assay: small molecules binding Noggin protein – biochemical, 635/667 nm fluorescence, primary screen (AID 1095); details: 635 nm fluorescence, higher = more signal;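 further: score merges 667 nm feature fluorescence with signal to noise over triplicate slides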
[9] = target: Neurogenic locus notch homolog protein 3 (Homo sapiens) (UniProt Q9UM47); assay: small molecules binding NOTCH3 protein – biochemical, 635/667 nm fluorescence, primary screen (AID 1096); details: small-molecule microarray, 635 nm fluorescence, higher = more signal
[10] = probe aEGFR binding to arrayed compounds – biochemical, biotinylated probe, 635/667 nm fluorescence, primary screen (AID 1097); details: small-molecule microarray, higher = more signal;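 further: probe is a biotinylated anti-EGFR antibody binding compounds printed on slides; score combines fluorescence near 667 nm and signal to noise of each spot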
[11] = test system: Plasmodium falciparum Sir2 (PF13_0152, Sir2A); assay: Plasmodium falciparum Sir2A binding compounds – biochemical, small-molecule microarray, 635 nm fluorescence, primary screen (AID 1098); details: fluorescence 635 nm, higher = more signal;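 further: score merges spot fluorescence intensity with its signal-to-noise ratio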
[12] = probe aDKK1 binding to arrayed compounds – biochemical, biotinylated probe, 635/667 nm fluorescence, primary screen (AID 1099); details: small-molecule microarray, higher = more signal;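 further: score merges 667nm spot fluorescence with signal to noise across triplicate slides; reference of the scale not given here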
[13] = probe aCHRDL2 binding to arrayed compounds – biochemical, biotinylated probe, 635/667 nm fluorescence, primary screen (AID 1100); details: small-molecule microarray, higher = more signal
[14] = change in splice reporter luminescence, either direction, cell-based, HEK293, spliceosome inhibition project, primary screen (AID 1101); details: HEK293 splicing luciferase reporter, 24 h, higher = more signal, called active from +8 up or from −8 down;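 further: HEK293 cells carrying a splicing-competent luciferase reporter gene; test concentration not given here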
[15] = target: Fibroblast growth factor 10 (Homo sapiens) (UniProt O15520); assay: compounds binding fibroblast growth factor 10 – biochemical, small-molecule microarray, 635 nm fluorescence, primary screen (AID 1102); details: FGF10 binding, fluorescence 635 nm, higher = more signal
[16] = test system: glycogen synthase kinase-3 (GSK3A per assay name; protocol says GSK3B); assay: compounds binding glycogen synthase kinase-3 – biochemical, small-molecule microarray, 635 nm fluorescence, GSK3A, primary screen (AID 1103); details: fluorescence 635 nm, higher = more signal; further: the record names both GSK3A and GSK3B
[17] = target: Epidermal growth factor receptor (Homo sapiens) (UniProt P00533); assay: compounds binding epidermal growth factor receptor – biochemical, small-molecule microarray, 635 nm fluorescence, primary screen (AID 1104); details: EGFR binding, higher = more signal;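 further: score merges 667 nm emission intensity with spot signal to noise over triplicate slides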
[18] = target: Follistatin-related protein 3 (Homo sapiens) (UniProt O95633); assay: compounds binding follistatin-related protein 3 – biochemical, small-molecule microarray, 635 nm fluorescence, primary screen (AID 1105); details: FSTL3 binding, higher = more signal;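 further: score merges emission near 667 nm and signal to noise per printed spot across three slides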
[19] = target: Dickkopf-related protein 1 (Homo sapiens) (UniProt O94907); assay: small molecules binding DKK1 protein – biochemical, small-molecule microarray, 635 nm fluorescence scan, primary screen (AID 1106); details: higher = more signal;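 further: score merges emission near 667 nm with signal to noise over three replicate slides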
[20] = test system: Inhibin beta A chain (activin A); assay: small molecules binding activin A – biochemical, small-molecule microarray, 635 nm fluorescence scan, primary screen (AID 1107); details: INHBA, higher = more signal;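 further: mouse activin A protein probed at 4.33 µg/mL on printed slides; score merges bound-protein fluorescence near 667 nm with spot signal-to-noise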

Sequence of Dickkopf-related protein 1 (Homo sapiens) (O94907 whole entry, looked up): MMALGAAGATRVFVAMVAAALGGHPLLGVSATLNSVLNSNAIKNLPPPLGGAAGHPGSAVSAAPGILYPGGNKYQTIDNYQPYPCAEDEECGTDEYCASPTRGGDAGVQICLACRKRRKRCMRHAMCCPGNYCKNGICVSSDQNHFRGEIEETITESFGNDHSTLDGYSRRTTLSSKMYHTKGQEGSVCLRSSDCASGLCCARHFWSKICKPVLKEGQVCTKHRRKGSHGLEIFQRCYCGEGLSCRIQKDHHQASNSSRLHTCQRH
Sequence of Fibroblast growth factor 10 (Homo sapiens) (O15520 whole entry, looked up): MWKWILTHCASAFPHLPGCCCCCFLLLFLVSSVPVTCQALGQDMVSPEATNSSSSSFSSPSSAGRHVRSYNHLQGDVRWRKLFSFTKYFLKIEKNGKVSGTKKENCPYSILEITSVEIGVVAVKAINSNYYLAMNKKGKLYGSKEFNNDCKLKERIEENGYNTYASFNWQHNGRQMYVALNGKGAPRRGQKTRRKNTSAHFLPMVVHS
Sequence of Follistatin-related protein 3 (Homo sapiens) (O95633 whole entry, looked up): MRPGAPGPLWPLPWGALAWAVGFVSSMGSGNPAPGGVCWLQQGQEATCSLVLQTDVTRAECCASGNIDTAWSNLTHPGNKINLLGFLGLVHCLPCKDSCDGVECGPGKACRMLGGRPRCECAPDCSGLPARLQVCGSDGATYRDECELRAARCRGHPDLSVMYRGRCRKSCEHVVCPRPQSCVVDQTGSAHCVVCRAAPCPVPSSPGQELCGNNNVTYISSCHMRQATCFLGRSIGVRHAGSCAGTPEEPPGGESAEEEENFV
Sequence of Neurogenic locus notch homolog protein 3 (Homo sapiens) (Q9UM47 whole entry, looked up): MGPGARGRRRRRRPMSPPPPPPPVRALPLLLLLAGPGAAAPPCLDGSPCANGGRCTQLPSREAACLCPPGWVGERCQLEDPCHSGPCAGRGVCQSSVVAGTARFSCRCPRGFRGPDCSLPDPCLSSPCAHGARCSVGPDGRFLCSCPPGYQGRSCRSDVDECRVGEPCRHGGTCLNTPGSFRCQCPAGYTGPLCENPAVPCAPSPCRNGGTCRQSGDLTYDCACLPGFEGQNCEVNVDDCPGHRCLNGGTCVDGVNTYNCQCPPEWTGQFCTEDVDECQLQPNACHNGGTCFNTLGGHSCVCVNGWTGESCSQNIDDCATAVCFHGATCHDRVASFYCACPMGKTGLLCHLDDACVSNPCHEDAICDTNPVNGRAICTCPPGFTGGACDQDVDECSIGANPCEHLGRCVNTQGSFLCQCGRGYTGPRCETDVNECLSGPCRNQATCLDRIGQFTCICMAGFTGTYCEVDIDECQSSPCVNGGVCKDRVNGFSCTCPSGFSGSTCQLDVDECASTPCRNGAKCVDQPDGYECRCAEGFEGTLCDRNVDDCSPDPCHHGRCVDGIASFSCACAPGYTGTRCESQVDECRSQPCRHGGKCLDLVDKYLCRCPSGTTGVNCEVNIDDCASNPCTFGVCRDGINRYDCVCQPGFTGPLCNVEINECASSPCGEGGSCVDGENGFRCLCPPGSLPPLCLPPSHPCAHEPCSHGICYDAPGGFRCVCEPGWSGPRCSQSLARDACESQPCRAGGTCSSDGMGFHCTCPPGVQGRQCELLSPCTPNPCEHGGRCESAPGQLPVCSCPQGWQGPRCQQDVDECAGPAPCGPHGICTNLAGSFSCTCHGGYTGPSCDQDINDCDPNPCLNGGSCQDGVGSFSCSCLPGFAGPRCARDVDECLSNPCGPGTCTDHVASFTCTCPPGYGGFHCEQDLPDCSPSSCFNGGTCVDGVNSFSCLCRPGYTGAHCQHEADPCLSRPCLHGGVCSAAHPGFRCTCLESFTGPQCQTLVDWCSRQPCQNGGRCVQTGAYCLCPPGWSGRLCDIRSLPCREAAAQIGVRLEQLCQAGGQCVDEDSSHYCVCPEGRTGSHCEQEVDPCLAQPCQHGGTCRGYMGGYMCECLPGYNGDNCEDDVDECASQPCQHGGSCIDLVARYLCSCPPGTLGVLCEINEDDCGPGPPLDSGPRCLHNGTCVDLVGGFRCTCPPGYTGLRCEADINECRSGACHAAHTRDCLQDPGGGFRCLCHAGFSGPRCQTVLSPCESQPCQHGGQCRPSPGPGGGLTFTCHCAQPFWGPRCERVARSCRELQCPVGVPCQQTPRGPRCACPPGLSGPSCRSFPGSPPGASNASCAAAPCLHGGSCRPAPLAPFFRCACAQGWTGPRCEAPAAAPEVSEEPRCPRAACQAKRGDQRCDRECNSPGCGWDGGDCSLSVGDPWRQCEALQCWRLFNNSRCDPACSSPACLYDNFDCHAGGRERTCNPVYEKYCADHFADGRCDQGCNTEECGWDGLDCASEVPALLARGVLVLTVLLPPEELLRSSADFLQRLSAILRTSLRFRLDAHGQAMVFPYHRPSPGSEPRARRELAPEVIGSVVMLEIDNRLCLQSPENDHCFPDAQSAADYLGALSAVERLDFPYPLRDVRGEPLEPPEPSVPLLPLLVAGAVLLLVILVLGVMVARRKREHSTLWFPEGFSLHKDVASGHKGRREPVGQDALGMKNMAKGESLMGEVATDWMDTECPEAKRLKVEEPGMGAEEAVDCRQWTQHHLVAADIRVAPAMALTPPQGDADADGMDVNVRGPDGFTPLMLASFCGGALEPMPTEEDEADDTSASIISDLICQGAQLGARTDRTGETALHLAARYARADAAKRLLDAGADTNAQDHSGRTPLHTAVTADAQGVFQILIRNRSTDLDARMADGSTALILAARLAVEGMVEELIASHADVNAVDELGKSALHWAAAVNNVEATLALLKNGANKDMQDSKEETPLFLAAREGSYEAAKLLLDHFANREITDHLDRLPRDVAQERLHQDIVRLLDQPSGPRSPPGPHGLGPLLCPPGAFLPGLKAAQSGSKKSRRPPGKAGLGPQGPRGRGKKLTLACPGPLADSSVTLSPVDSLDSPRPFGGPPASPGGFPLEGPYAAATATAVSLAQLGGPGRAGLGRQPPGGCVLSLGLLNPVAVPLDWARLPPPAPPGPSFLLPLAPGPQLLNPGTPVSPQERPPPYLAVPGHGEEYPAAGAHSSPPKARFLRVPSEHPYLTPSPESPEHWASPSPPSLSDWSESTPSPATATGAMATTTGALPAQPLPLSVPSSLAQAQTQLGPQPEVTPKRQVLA
Sequence of Torsin-1A-interacting protein 2 (Homo sapiens) (Q8NFQ8 whole entry, looked up): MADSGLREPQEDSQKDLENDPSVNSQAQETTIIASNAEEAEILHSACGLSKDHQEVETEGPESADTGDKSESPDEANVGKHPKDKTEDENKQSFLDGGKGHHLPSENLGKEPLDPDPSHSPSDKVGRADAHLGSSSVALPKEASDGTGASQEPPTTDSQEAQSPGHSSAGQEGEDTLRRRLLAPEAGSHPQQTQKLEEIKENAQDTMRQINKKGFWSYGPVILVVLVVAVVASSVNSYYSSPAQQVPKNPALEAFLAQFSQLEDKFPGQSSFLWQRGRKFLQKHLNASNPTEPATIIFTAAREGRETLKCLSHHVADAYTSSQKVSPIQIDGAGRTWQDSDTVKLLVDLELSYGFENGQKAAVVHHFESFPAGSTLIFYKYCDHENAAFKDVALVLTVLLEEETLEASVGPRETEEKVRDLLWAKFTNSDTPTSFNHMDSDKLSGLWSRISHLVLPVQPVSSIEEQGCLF
Sequence of Epidermal growth factor receptor (Homo sapiens) (P00533 whole entry, looked up): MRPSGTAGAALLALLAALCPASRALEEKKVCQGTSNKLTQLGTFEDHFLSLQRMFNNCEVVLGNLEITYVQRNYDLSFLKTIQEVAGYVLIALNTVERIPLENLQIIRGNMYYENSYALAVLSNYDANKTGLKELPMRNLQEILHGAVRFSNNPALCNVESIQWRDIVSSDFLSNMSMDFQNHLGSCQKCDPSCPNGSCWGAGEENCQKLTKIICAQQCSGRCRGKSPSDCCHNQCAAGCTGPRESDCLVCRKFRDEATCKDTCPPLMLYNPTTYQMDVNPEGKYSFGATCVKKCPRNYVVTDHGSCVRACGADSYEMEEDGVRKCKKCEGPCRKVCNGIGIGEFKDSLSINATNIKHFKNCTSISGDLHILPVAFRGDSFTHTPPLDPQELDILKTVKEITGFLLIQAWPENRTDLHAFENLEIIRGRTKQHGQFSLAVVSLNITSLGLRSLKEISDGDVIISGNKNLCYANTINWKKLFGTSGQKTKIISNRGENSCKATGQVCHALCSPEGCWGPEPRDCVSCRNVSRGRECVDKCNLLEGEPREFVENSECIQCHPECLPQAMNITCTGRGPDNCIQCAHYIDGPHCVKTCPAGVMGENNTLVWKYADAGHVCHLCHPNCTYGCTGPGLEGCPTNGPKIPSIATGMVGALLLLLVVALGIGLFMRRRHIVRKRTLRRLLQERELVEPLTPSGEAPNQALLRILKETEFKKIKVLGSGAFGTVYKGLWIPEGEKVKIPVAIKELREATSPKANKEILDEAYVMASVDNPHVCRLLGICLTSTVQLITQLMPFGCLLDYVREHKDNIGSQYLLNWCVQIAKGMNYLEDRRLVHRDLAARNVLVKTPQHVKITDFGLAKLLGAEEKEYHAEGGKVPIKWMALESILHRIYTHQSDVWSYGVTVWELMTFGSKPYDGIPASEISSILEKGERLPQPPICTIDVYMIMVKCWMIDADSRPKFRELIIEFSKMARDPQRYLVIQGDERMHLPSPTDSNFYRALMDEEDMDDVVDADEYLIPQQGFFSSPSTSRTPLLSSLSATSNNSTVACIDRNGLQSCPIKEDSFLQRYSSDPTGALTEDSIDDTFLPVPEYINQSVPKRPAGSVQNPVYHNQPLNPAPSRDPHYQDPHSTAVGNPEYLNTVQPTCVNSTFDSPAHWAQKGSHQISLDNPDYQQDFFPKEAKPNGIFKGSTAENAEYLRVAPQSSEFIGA

Row | SMILES | composite z-score [1] | z-score [2] | z-score [3] | z-score [4] | composite z-score [5] | z-score [6] | composite z-score [7] | composite z-score [8] | composite z-score [9] | composite z-score [10] | composite z-score [11] | composite z-score [12] | composite z-score [13] | z-score [14] | composite z-score [15] | composite z-score [16] | composite z-score [17] | composite z-score [18] | composite z-score [19] | composite z-score [20]
1 | C[N+](C)(C)CCCCCCNC(=O)[C@H]1C[C@H]2C(=O)N[C@@H](Cc3ccccc3)C(=O)N2[C@H]1c1cccc(OCCO)c1 | 1.15 | -0.776 (inactive) | 0.703 (inactive) | -0.282 (inactive) | 3.05 | -0.0145 (inactive) | 0.0028 | 1.13 | 0.953 | -0.0152 | 1.65 | -0.0429 | 0.0593 | 0.264 (inactive) | 0.985 | 1.23 | 0.227 | 1.09 | 0.707 | 0.279
2 | [N-]=[N+]=Nc1ccccc1C[C@]1(C(=O)NCC(O)CO)N=C(c2ccc(OCCCO)cc2)O[C@H]1c1ccccc1 (stereo not given in full) | 0.909 | 1.25 (inactive) | 0.0558 (inactive) | 0.568 (inactive) | 2.2 | 0.291 (inactive) | 0.322 | -0.5 | 0.394 | -0.0826 | 0.848 | 0.603 | 0.965 | -0.29 (inactive) | 0.786 | 0.544 | -0.704 | -0.107 | -0.735 | 0.537
3 | CC(C)[Si](C#C[Si](C(C)C)(C(C)C)C(C)C)(O[C@H](C)c1cn(Cc2ccccc2)nn1)C(C)C | 1.04 | 0.319 (inactive) | 0.497 (inactive) | -0.109 (inactive) | 1.92 | 1.32 (inactive) | -0.0936 | 0.369 | 0.928 | 0.0026 | 0.733 | -0.0531 | -0.252 | -0.9 (inactive) | 0.584 | 0.856 | 0.361 | 0.688 | 0.0811 | -0.353
4 | O=C1O[C@@H](c2ccccc2)[C@@H](c2ccccc2)N2[C@@H](c3ccccc3OCCO)[C@]3(C(=O)Nc4ccccc43)[C@@H](C(=O)O)[C@H]12 | 1.02 | 0.232 (inactive) | -1.1 (inactive) | -1.17 (inactive) | 3.02 | -0.413 (inactive) | -0.175 | -0.314 | 0.406 | -0.185 | 1.61 | -0.124 | 0.148 | -1.71 (inactive) | 0.798 | -0.269 | -0.447 | 0.0073 | -0.499 | -0.143
5 | COCCCNC(=O)[C@]1(Cc2ccccc2)N=C(c2ccc(OCCCO)cc2)O[C@@H]1c1ccccc1CN=[N+]=[N-] | 1.55 | -2.05 (inactive) | 1.05 (inactive) | 0.842 (inactive) | 3.59 | 1.03 (inactive) | 0.195 | 0.53 | 1.08 | 0.0326 | 1.24 | 1.2 | 1.29 | -0.97 (inactive) | 1.49 | 0.98 | 0.25 | 0.721 | -0.0836 | 0.608
6 | CO[C@H]1O[C@H](CO)[C@@H](OC(=O)Nc2ccccc2-c2ccccc2)[C@H](OC(=O)Nc2ccccc2-c2ccccc2)[C@@H]1OC(=O)Nc1ccccc1-c1ccccc1 | 1.54 | 1.95 (inactive) | 0.181 (inactive) | 7.28 (inactive) | 2.96 | 1.59 (inactive) | -0.0569 | 0.761 | 1.08 | -0.0757 | 1.63 | 0.408 | 0.625 | 0.389 (inactive) | 1.43 | 1.12 | -0.168 | 1.03 | 0.208 | 0.0923
7 | O=C1C2C=CC(C(O)c3c(F)cccc3Cl)N(Nc3ccccc3F)C2C(=O)N1c1ccccc1 (stereo not given) | 0.0998 | 0.232 (inactive) | 1.03 (inactive) | 0.722 (inactive) | 2.98 | -0.744 (inactive) | 0.17 | 0.0424 | 1.05 | 0.196 | 0.537 | 0.923 | 1.09 | 1.4 (inactive) | 1.28 | 0.533 | -0.0195 | 0.551 | -0.62 | 0.87
8 | C=CCC(OC(C)=O)[C@@H]1[C@@H](N(Cc2ccc(-c3cccc(C(F)(F)F)c3)o2)C(=O)c2cccc3ccccc23)c2cc(OCCCO)ccc2N1C(=O)Cc1ccc2ccccc2c1 (stereo not given in full) | 0.263 | 0.1 (inactive) | -0.463 (inactive) | 0.133 (inactive) | 0.878 | -0.57 (inactive) | -0.106 | 0.01 | 0.0384 | -0.146 | 0.25 | 0.102 | 0.291 | -0.896 (inactive) | 0.0246 | -1.07 | -0.352 | 0.117 | -0.282 | 0.95
9 | COCCOC(=O)N1C(=O)[C@@]2(c3ccccc31)[C@H](C(=O)N1CCc3cc(OC)c(OC)cc3C1)[C@H]1C(=O)O[C@H](c3ccccc3)[C@H](c3ccccc3)N1[C@@H]2c1ccc(O)cc1 | 1.51 | -0.654 (inactive) | 0.194 (inactive) | 1.8 (inactive) | 2.85 | 2.31 (inactive) | 0.206 | 1.39 | 0.806 | 0.0383 | 1.38 | 0.0664 | 0.299 | 0.251 (inactive) | 0.375 | 0.691 | 0.431 | 0.671 | 0.503 | 0.407
10 | Cc1ccc(S[C@]2(C(=O)O)CC(=O)N(Cc3ccccc3C(F)(F)F)[C@@H]2c2ccc(CO)cc2I)cc1 | 0.471 | -1.73 (inactive) | -2.36 (inactive) | 0.695 (inactive) | 1.65 | -1.11 (inactive) | -0.205 | -0.571 | -1.02 | -0.213 | -0.135 | -0.537 | 0.337 | -1.15 (inactive) | -0.39 | -0.518 | -1.11 | -1 | -1.28 | 1.16
